PubChem BioAssay AID935 (National Center for Advancing Translational Sciences (NCATS), 2007)
Results filed as inconclusive are left out. The source made the active and inactive calls. The call rests on the fitted dose curve.

assay: Confirmation Concentration-Response Assay for Identification of Small Molecule Agonists of Stat Signaling Pathway; conditions: SIE-bla cells, IL-6 STAT beta-lactamase reporter, 5 h
From the text: NIH Molecular Libraries Screening Centers Network [MLSCN] NIH Chemical Genomics Center [NCGC] MLSCN Grant: None NCGC Assay Overview: This assay is a retest of actives identified from the Stat signaling pathway assay (PubChem AID 446). The Stat assay is cell-based and measures Interleukin 6 (IL-6) mediated modulation of a beta-lactamase reporter gene controlled by a STAT inducible element (SIE-bla cells, Invitrogen). IL-6 is a cytokine that signals via the JAK/STAT pathway and is implicated in cancer and inflammation. SIE-bla cells are induced by IL-6 at 40 pM EC50 and inhibited by the pan JAK inhibitor, 2-(1,1-Dimethylethyl)-9-fluoro-3,6-dihydro-7H-benz[h]-imidaz[4,5-f]isoquinolin-7-one, at approximately 10 nM IC50. Plated cells were incubated overnight and on the following day, stimulated with 40 pM IL-6 for 5 hrs. The assay was stimulated with an EC50 of IL-6 to retest activators of STAT signaling.
NCGC Assay Protocol Summary: Cells were trypsinized, washed in assay medium (AM, OPTI MEM with 0.5% fetal bovine serum, 0.1 mM nonessential amino acids, 1 mM sodium pyruvate, 10mM HEPES pH 7.3, 100U/ml penicillin, and 100 ug/ml streptomycin) and suspended at […] in AM. Approximately 2500 cells in 5 uL/well was dispensed into 1536-well plates and the cells were incubated overnight at 37 C. 23 nL of compound were delivered by a pin tool and 1 uL of IL-6 (40 pM final concentration in AM) was added. After plates were incubated at 37 C for 5 hrs, 1uL of detector mix (LiveBLAzerTM, Invitrogen) was added, the plates incubated at room temperature for 2.5 hrs, and fluorescence intensity at 460 and 530 nm emissions was measured at 405 nm excitation by an Envision (Perkin Elmer).

SMILES | Potency
Nc1ncnc2c1ncn2[C@@H]1O[C@H](COP(=O)(O)O)[C@@H](O)[C@@H]1O | 25.1 µM (active)
CN(C)c1ccc(-c2nn3c(-c4ccc(Cl)cc4)nnc3s2)cc1 | 3.16 µM (active)
Cc1ccc(CNC(=O)c2cc3c(=O)n4ccccc4nc3n(CC3CCCO3)c2=N)cc1 (stereo unspecified) | 10 µM (active)
CCN(CC)CCC[C@H](C)Nc1c2ccc(Cl)cc2nc2ccc(OC)cc12 | 12.6 µM (active)
Cc1cc(=O)oc2c(CN3CCCCC3)c(O)c(Cl)cc12 | 10 µM (active)
CCN(CC)CCN1C(=O)c2cccc3cc(N)cc(c23)C1=O | 15.8 µM (active)
Cc1ccc(S(=O)(=O)N2CCN(c3nc(C(C)C)c4c(c3C#N)CC(C)(C)OC4)CC2)cc1 | 10 µM (active)
CCNC(=O)c1cc2c(=O)n3cccc(C)c3nc2n(CCc2ccccc2)c1=N | 12.6 µM (active)
CCOC(=O)c1cc2c(=O)n3cccc(C)c3nc2n(C)c1=N | 3.98 µM (active)
COc1cccc2c1C(=O)c1c(O)c3c(c(O)c1C2=O)C[C@@](O)(C(=O)CO)C[C@@H]3O[C@H]1C[C@H](N)[C@H](O)[C@H](C)O1 | 3.98 µM (active)
CC1CCN(c2oc(-c3ccccc3Cl)nc2C#N)CC1 | 6.31 µM (active)
